This is part of a sample that, as a whole, favours compounds with a hit. Of some 79,000 tested, about 15% had one in any assay. Activity calls are given as the source filed them. Rule as the data show it: active = growth inhibition above about 70%; inactive = the rest. Residues, ends and D or L forms follow the SMILES beside them. *: point of attachment. CH2Cl = ClC*
What was measured:
[1] = NCI Yeast Anticancer Drug Screen. Data for the rad14 strain (AID 159);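 also: 0% = growth of vehicle-treated control cultures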; details: S. cerevisiae rad14 strain growth inhibition, hits give high values
Outline: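 A mutant yeast strain defective in DNA damage repair is treated with compound; inhibition of its growth is scored against untreated, vehicle-exposed cultures.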

[2] = NCI Yeast Anticancer Drug Screen. Data for the sgs1 mgt1 strain (AID 161);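 also: 0% = growth of cultures given vehicle only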; details: S. cerevisiae sgs1 mgt1 strain, at 50.0 µM, hits give high values
Outline: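 Compounds are added to genetically altered yeast, and growth is compared with cultures given vehicle alone to give percent inhibition.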

[3] = NCI Yeast Anticancer Drug Screen. Data for the CLN2oe strain (AID 163);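 also: 0% = growth of vehicle-only control cultures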; details: S. cerevisiae CLN2oe strain, hits give high values
Outline: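 Values reflect how much compound exposure reduced yeast growth, referenced to vehicle-exposed cells. Assay organism is a strain with a defined genetic change affecting cell-cycle control.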

[4] = NCI Yeast Anticancer Drug Screen. Data for the cln2 rad14 strain (AID 165);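 also: 0% = growth equal to vehicle treated cultures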; details: S. cerevisiae cln2 rad14 strain, at 50.0 µM, hits give high values
Outline: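 Relative to vehicle controls, growth inhibition of compound-treated cln2 rad14 yeast was recorded.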

[5] = NCI Yeast Anticancer Drug Screen. Data for the bub3 strain (AID 167); details: S. cerevisiae bub3 mutant strain, hits give high values
Outline: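 Steps: expose the mutant yeast strain to compound; grow alongside vehicle-treated cultures; measure growth; express inhibition against the vehicle cultures.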

[6] = NCI Yeast Anticancer Drug Screen. Data for the wt2 strain (AID 169);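 also: 0% = growth of vehicle-treated yeast cultures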; details: S. cerevisiae wt2 strain growth inhibition, hits give high values
Outline: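 Values express reduction in yeast growth under compound treatment, referenced to vehicle-treated cells.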

[7] = NCI Yeast Anticancer Drug Screen. Data for the mlh1 strain (AID 171);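 also: 0% = growth of vehicle-treated control cultures of the same strain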; details: S. cerevisiae mlh1 strain growth inhibition, hits give high values
Outline: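 Steps: expose the defined-mutant yeast strain to compound; expose a parallel culture to vehicle; measure growth; express compound effect as inhibition relative to the vehicle culture.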

[8] = NCI Yeast Anticancer Drug Screen. Data for the sgs1 strain (AID 173);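 also: 0% = growth of vehicle-only control cultures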; details: S. cerevisiae sgs1 mutant, hits give high values
Outline: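 Treat defined-mutant yeast with compound; measure growth; calculate inhibition relative to vehicle-treated cells.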

[9] = NCI Yeast Anticancer Drug Screen. Data for the mlh1 rad18 strain (AID 175); details: S. cerevisiae mlh1 rad18 strain growth inhibition; at 50.0 µM; hits give high values
Outline: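 Test agents were incubated with a yeast strain of defined genotype (DNA damage repair defect). Inhibition of growth was derived by comparison with vehicle-exposed cultures.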

[10] = NCI Yeast Anticancer Drug Screen. Data for the rad18 strain (AID 177); details: S. cerevisiae rad18 mutant growth inhibition, hits give high values
Outline: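 A genetically defined yeast mutant impaired in DNA damage repair was treated with test compounds, then its growth was measured against cultures receiving vehicle alone.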

[11] = NCI Yeast Anticancer Drug Screen. Data for the rad52 strain (AID 147);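 also: 0% = growth of vehicle-treated control cultures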; details: S. cerevisiae rad52 mutant growth inhibition, hits give high values
Outline: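 Screen used a yeast mutant impaired in DNA repair. After compound exposure, growth was measured. Values reflect inhibition compared with vehicle-treated cells.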

[12] = NCI Yeast Anticancer Drug Screen. Data for the wt1 strain (AID 149);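 also: 0% = growth of vehicle-treated wt1 cultures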; details: S. cerevisiae wt1 strain (SPY 50644) growth inhibition, hits give high values
Outline: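 Compounds are added to wt1 yeast cultures. Growth is then measured. Inhibition is expressed relative to vehicle-treated controls.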

[13] = NCI Yeast Anticancer Drug Screen. Data for the rad50EPP+ strain (AID 151);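 also: 0% = growth of vehicle-treated control cultures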; details: S. cerevisiae rad50 mutant strain, hits give high values
Outline: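 Exposing the rad50EPP+ strain to each compound, growth was compared with vehicle-only cultures to give inhibition.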

[14] = NCI Yeast Anticancer Drug Screen. Data for the rad50 strain (AID 155);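 also: 0% = growth of vehicle-only cultures of the same strain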; details: S. cerevisiae rad50 strain growth inhibition, hits give high values
Outline: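 Inhibition values express reduced yeast growth in compound-treated cultures relative to vehicle-treated controls.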

[15] = NCI Yeast Anticancer Drug Screen. Data for the mec2-1 strain (AID 157); details: S. cerevisiae mec2-1 strain, hits give high values
Outline: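 Readout is yeast growth inhibition, normalised to vehicle-treated controls, in the mec2-1 strain exposed to compound.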

Measured: growth inhibition

CN(N=O)C(=O)N[C@@H](C=O)[C@@H](O)[C@H](O)[C@H](O)CO
inactive: [1]; at 33.0 µM -2% | [1]; at 100.0 µM -4% | [2] 17.6% | [3]; at 1.2 µM -10% | [3]; at 3.7 µM -3% | [3]; at 11.0 µM -6% | [3]; at 33.0 µM -9% | [3]; at 100.0 µM -6% | [4] -1.1% | [5]; at 1.2 µM 1% | [5]; at 3.7 µM 0% | [5]; at 11.0 µM 0% | [5]; at 33.0 µM -4% | [5]; at 50.0 µM 7.3% | [5]; at 100.0 µM -1% | [6]; at 1.2 µM -3% | [6]; at 3.7 µM 0% | [6]; at 11.0 µM -2% | [6]; at 33.0 µM -1% | [6]; at 100.0 µM -1% | [7]; at 1.2 µM -1% | [7]; at 3.7 µM -1% | [7]; at 11.0 µM 1% | [7]; at 33.0 µM 0% | [7]; at 100.0 µM 0% | [8]; at 1.2 µM 0% | [8]; at 3.7 µM 0% | [8]; at 11.0 µM 2% | [8]; at 33.0 µM 2% | [8]; at 100.0 µM 1% | [9] 4.1% | [10]; at 1.2 µM 0% | [10]; at 3.7 µM 0% | [10]; at 11.0 µM 0% | [10]; at 33.0 µM 2% | [10]; at 100.0 µM 19%

CC(=O)NC(CC(C)C)C(=O)NC(Cc1ccccc1)C(=O)CCl (stereo not drawn) (Ac-Leu-Phe-CH2Cl; configuration not given here)
inactive: [11]; at 1.2 µM -3% | [11]; at 3.7 µM 1% | [11]; at 11.0 µM 9% | [11]; at 33.0 µM 27% | [12]; at 1.2 µM -2% | [12]; at 3.7 µM -5% | [12]; at 11.0 µM -5% | [12]; at 33.0 µM -4% | [12]; at 100.0 µM 37% | [13]; at 1.2 µM -3% | [13]; at 3.7 µM -4% | [13]; at 11.0 µM -1% | [13]; at 33.0 µM 9% | [13]; at 100.0 µM 52% | [14]; at 1.2 µM -3% | [14]; at 3.7 µM 1% | [14]; at 11.0 µM 6% | [14]; at 33.0 µM 25% | [14]; at 50.0 µM 7.1% | [15]; at 1.2 µM -4% | [15]; at 3.7 µM 0% | [15]; at 11.0 µM 3% | [15]; at 33.0 µM 21% | [15]; at 50.0 µM 33.4% | [1]; at 1.2 µM -5% | [1]; at 3.7 µM -4% | [1]; at 11.0 µM -2% | [1]; at 33.0 µM 3% | [1]; at 100.0 µM 36% | [2] 46.9% | [3]; at 1.2 µM -8% | [3]; at 3.7 µM -7% | [3]; at 11.0 µM -8% | [3]; at 33.0 µM -2% | [3]; at 100.0 µM 51% | [4] -31.9% | [5]; at 1.2 µM -1% | [5]; at 3.7 µM -2% | [5]; at 11.0 µM -4% | [5]; at 33.0 µM 6% | [5]; at 50.0 µM 53.7% | [6]; at 1.2 µM -4% | [6]; at 3.7 µM -3% | [6]; at 11.0 µM -2% | [6]; at 33.0 µM -1% | [7]; at 1.2 µM -4% | [7]; at 3.7 µM -3% | [7]; at 11.0 µM -1% | [7]; at 33.0 µM 5% | [8]; at 1.2 µM -3% | [8]; at 3.7 µM -4% | [8]; at 11.0 µM 1% | [8]; at 33.0 µM 15% | [9] 40.3% | [10]; at 1.2 µM -3% | [10]; at 3.7 µM -2% | [10]; at 11.0 µM 3% | [10]; at 33.0 µM 9%
active: [11]; at 100.0 µM 74% | [14]; at 100.0 µM 77% | [15]; at 100.0 µM 85% | [5]; at 100.0 µM 84% | [6]; at 100.0 µM 71% | [7]; at 100.0 µM 77% | [8]; at 100.0 µM 75% | [10]; at 100.0 µM 72%

Reference: PubChem BioAssay (NCI)
